About 7,900 targets were measured; listed, in parts, are those with a hit and a random draw of the rest. About 0.6% of all pairs of compound and target were hits. Values without a mark were called inactive.

Sequence of UniProt P26368 (P26368 whole entry, looked up): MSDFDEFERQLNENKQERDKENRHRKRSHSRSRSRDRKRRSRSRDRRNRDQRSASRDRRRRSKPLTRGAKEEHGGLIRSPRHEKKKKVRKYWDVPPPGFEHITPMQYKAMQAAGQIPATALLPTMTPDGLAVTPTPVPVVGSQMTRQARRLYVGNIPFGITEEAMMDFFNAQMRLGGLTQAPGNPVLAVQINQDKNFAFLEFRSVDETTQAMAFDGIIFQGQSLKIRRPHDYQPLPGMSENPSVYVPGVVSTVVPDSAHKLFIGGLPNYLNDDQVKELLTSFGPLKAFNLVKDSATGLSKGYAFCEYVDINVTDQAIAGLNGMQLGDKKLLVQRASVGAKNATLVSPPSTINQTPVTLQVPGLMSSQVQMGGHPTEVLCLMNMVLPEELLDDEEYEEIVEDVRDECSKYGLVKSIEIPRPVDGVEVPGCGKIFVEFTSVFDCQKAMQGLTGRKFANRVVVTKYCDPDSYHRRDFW
Sequence of UniProt O43156 (O43156 whole entry, looked up): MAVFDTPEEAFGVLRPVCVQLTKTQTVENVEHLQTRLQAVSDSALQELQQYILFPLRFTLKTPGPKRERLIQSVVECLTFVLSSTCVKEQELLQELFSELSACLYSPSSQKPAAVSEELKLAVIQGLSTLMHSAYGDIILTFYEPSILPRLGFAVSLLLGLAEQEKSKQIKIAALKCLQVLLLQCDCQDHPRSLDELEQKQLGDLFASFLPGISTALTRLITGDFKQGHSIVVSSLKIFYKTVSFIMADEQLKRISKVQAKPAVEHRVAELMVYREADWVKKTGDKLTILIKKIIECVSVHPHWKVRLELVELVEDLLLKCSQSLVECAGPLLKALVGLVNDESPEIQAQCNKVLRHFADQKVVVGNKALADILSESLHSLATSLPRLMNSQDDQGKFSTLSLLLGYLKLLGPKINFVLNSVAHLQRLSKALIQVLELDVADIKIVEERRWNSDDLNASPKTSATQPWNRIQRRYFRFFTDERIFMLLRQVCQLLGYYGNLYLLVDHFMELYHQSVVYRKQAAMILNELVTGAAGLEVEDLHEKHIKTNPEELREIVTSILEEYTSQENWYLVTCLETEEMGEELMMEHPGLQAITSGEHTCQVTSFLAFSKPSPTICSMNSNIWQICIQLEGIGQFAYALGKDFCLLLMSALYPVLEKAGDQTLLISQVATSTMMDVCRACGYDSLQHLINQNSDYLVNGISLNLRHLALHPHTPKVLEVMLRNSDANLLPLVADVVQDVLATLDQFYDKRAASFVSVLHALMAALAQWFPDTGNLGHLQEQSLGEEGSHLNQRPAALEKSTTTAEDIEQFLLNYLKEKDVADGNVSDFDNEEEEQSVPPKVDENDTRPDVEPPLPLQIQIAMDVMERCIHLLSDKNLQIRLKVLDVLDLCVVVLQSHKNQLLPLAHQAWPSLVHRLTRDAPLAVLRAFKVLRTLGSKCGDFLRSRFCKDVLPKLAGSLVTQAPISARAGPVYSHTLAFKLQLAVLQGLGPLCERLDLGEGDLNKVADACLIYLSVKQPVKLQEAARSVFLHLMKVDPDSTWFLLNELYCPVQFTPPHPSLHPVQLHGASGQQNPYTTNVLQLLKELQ
Sequence of UniProt O00220 (O00220 whole entry, looked up): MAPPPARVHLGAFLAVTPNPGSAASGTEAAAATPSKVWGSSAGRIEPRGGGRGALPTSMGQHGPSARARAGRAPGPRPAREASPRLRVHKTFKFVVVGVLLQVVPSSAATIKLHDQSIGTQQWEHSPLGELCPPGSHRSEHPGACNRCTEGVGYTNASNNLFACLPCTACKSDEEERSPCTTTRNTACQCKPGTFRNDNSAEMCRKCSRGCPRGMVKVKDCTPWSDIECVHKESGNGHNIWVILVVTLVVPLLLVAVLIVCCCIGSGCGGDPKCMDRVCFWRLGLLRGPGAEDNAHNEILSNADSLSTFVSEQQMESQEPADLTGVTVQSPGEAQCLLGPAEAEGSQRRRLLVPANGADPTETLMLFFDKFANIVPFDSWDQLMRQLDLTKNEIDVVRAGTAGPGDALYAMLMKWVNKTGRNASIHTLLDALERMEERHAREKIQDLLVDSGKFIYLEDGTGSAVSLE
Sequence of UniProt O14980 (O14980 whole entry, looked up): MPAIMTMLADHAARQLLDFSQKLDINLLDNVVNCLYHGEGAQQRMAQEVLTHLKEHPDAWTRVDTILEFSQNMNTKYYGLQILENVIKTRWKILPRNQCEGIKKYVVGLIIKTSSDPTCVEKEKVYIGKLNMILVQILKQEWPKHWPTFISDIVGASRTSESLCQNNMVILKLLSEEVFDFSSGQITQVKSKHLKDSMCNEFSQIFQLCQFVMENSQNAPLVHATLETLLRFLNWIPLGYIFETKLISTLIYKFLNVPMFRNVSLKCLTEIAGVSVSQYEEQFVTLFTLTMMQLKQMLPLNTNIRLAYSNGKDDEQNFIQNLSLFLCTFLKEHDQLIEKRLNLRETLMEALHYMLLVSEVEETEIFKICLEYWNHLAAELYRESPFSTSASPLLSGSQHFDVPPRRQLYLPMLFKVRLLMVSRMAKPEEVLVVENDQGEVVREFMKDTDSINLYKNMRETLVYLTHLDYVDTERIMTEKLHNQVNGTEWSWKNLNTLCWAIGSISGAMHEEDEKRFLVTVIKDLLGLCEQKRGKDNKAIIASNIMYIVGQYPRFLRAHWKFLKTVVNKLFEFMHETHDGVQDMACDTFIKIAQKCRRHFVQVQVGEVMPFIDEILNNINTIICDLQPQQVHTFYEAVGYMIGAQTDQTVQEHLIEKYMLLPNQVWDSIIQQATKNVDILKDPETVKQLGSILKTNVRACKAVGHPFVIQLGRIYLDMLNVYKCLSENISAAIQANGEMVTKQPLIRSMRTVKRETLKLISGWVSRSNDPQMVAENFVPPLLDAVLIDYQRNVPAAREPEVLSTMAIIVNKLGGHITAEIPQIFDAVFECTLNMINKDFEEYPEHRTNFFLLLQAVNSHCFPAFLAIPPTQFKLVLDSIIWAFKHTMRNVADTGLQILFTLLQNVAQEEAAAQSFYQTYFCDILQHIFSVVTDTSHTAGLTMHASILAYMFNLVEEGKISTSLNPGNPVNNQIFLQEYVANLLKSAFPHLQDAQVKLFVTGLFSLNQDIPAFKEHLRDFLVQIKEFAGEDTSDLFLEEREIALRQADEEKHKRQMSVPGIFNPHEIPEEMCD
Sequence of UniProt Q9BXJ8 (Q9BXJ8 whole entry, looked up): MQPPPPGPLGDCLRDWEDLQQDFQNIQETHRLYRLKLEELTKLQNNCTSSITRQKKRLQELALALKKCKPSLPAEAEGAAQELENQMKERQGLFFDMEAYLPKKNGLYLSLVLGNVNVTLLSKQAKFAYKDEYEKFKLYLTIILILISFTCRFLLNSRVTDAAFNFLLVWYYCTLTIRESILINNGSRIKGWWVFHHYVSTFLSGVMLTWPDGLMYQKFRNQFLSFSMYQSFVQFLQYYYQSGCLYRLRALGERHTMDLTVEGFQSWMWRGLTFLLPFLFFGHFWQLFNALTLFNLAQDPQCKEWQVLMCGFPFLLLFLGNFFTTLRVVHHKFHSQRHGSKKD
Sequence of UniProt O95801 (O95801 whole entry, looked up): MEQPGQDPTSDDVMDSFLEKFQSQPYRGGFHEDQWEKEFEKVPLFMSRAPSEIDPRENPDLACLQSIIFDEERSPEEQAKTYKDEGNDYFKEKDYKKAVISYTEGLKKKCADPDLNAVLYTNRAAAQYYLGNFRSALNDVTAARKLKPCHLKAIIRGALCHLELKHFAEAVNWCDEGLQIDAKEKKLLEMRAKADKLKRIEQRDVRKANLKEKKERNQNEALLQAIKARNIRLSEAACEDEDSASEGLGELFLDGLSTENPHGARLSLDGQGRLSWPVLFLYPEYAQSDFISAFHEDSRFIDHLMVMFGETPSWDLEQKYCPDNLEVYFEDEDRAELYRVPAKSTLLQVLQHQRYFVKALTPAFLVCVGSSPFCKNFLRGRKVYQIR
Sequence of UniProt Q9Y4E8 (Q9Y4E8 whole entry, looked up): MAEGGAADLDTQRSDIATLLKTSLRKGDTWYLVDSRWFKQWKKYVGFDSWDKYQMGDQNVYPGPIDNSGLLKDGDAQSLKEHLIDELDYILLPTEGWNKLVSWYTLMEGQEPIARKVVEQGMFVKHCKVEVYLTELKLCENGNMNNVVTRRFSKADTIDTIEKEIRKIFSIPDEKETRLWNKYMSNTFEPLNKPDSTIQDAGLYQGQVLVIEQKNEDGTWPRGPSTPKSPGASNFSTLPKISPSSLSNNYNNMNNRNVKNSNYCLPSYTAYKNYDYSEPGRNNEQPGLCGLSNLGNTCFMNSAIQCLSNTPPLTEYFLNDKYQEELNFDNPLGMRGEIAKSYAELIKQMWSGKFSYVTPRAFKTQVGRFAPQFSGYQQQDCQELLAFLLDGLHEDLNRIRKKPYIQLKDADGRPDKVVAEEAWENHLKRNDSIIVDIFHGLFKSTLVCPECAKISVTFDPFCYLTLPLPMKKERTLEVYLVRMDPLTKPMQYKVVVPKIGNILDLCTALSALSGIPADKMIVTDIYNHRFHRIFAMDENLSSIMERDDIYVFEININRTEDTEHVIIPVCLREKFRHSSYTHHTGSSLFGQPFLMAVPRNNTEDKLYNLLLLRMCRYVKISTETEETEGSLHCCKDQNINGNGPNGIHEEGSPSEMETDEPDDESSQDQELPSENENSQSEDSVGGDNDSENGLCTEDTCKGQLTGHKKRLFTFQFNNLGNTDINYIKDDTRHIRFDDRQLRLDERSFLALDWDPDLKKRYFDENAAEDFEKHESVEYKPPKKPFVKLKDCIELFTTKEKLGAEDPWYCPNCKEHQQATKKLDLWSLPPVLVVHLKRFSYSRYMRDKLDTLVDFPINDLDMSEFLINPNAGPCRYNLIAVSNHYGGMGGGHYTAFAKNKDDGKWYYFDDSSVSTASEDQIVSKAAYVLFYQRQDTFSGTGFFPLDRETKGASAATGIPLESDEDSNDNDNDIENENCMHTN
Sequence of UniProt P02585 (P02585 whole entry, looked up): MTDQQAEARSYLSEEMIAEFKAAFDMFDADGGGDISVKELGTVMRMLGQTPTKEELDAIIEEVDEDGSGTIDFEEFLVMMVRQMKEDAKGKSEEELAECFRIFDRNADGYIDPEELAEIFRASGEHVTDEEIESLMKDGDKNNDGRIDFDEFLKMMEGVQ

Compound in one experiment: O=C(CCCCCCNC(=O)c1cnc(N(c2ccccc2)c2ccccc2Cl)nc1)NO [citarinostat]
The experiment can be described thus: log2 fold change, soluble protein after heating vs DMSO (PISA); higher = thermal stabilisation; K562 cells, 10 uM, 30 min; active = over 0.2 and 3.5 SD of the protein, either way, in both replicates (recomputed). In outline: (§1)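 K562 cells at 2×10^6 cells/mL were treated with 10 μM compound for 30 min. Aliquots were heated for 3 min across 48°C-58°C, pooled, and extracted in PBS with 0.5% NP-40 at 4°C; soluble protein was the supernatant after 21,000xg for 90 min. Soluble protein was quantified by TMTpro 16plex LC-MS/MS with channel sums equalised, and reported as log2 fold change in thermal stability against DMSO controls, with values from duplicates.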
With TMEM120A (UniProt Q9BXJ8), the log2 fold change is 0.252.
USP48 isoform 8 (UniProt Q86UV5): the log2 fold change is 0.177.
For TNFRSF10A (UniProt O00220), the log2 fold change is -0.011.
Regarding TSG101 (UniProt Q99816), the log2 fold change is 0.053.
As for UHRF1BP1L (UniProt A0JNW5), the log2 fold change is -0.032.
Regarding TTC4 (UniProt O95801), the log2 fold change was 0.064.
The same measure, in the same setting: to UBA1 (UniProt P22314) belongs 0.125; to TTI1 (UniProt O43156), 0.028.
With USP15 (UniProt Q9Y4E8), the log2 fold change is 0.064.
With U2AF2 (UniProt P26368), the log2 fold change was -0.014.
For XPO1 (UniProt O14980), the log2 fold change was 0.092.
Regarding TNNC2 (UniProt P02585), the log2 fold change is 0.048.
In the case of UBA6, the log2 fold change was 0.052.

Compound in another experiment: O=C(O)c1ccc2c(c1)nc(Nc1cccc(Cl)c1)c1ccncc12 [silmitasertib]
The experiment is described as above. In outline: as §1
For VPS11 (UniProt Q9H270), the log2 fold change was 0.025.
As to TNFRSF8 (UniProt P28908), the log2 fold change is -0.052.
The same measure, in the same setting: the value for UGGT1 (UniProt Q9NYU2) was 0.01.
On to WDR37 isoform 2 (UniProt Q9Y2I8), for which the log2 fold change is -0.059.
The same measure, in the same setting: the value for WDR41 (UniProt Q9HAD4) was 0.031; that for UBLCP1 (UniProt Q8WVY7) was 0.049.
Still for that read-out and setting: to VRK2 (UniProt Q86Y07) belongs 0; to WNK1 isoform 7 (UniProt Q9H4A3), -0.062; to UPF3B (UniProt Q9BZI7), 0.149.
As for TTC38 (UniProt Q5R3I4), the log2 fold change was -0.156.
WRB (UniProt O00258): the log2 fold change is 0.028.
Take VPS50 (UniProt Q96JG6): the log2 fold change is 0.06.
As to VDAC1 (UniProt P21796), the log2 fold change is -0.015.
As to USP14 (UniProt P54578), the log2 fold change was 0.007.
Take XPO5 (UniProt Q9HAV4): the log2 fold change was -0.003.
Regarding TMEM223 (UniProt A0PJW6), the log2 fold change is 0.019.
The same measure, in the same setting: the value for TMEM161B (UniProt Q8NDZ6) was -0.011.
For TUBAL3 (UniProt A6NHL2), the log2 fold change was 0.087.
As for TMEM263 (UniProt Q8WUH6), the log2 fold change was 0.057.
Regarding VTA1 (UniProt Q9NP79), the log2 fold change was 0.023.
Consider XPNPEP3 (UniProt Q9NQH7), for which the log2 fold change was -0.004.
As to TNPO1 (UniProt Q92973), the log2 fold change is 0.025.
In the case of WDR11 (UniProt Q9BZH6), the log2 fold change was -0.025.
The same measure, in the same setting: the value for TMEM120A (UniProt Q9BXJ8) was -0.124.
For USP48 isoform 8 (UniProt Q86UV5), the log2 fold change was 0.094.
As for TNFRSF10A (UniProt O00220), the log2 fold change was 0.028.
Regarding TSG101 (UniProt Q99816), the log2 fold change was 0.025.
As for UHRF1BP1L (UniProt A0JNW5), the log2 fold change was 0.015.
The same measure, in the same setting: to TTC4 (UniProt O95801) belongs 0.074; to UBA1 (UniProt P22314), 0.018; to TTI1 (UniProt O43156), 0.062.
As to USP15 (UniProt Q9Y4E8), the log2 fold change was 0.035.
On to U2AF2 (UniProt P26368), for which the log2 fold change was -0.049.
For the target XPO1 (UniProt O14980), the log2 fold change is 0.025.
On the same count and under the same terms, the value for TNNC2 (UniProt P02585) was -0.026.
On to UBA6, for which the log2 fold change is -0.004.

Compound in another experiment: O=C1NC(=O)C(c2cnc3ccccn23)=C1c1cn2c3c(cc(F)cc13)CN(C(=O)N1CCCCC1)CC2
The description is as above. In outline:
as §1
Turning to VPS11 (UniProt Q9H270), the log2 fold change was 0.024.
As for TNFRSF8 (UniProt P28908), the log2 fold change is -0.053.
With UGGT1 (UniProt Q9NYU2), the log2 fold change was -0.025.
Same read-out and setting: the value for WDR37 isoform 2 (UniProt Q9Y2I8) was 0.032; that for WDR41 (UniProt Q9HAD4) was -0.11.
For the target UBLCP1 (UniProt Q8WVY7), the log2 fold change was -0.142.
On to VRK2 (UniProt Q86Y07), for which the log2 fold change was 0.06.
For WNK1 isoform 7 (UniProt Q9H4A3), the log2 fold change is -0.01.
With UPF3B (UniProt Q9BZI7), the log2 fold change is 0.245.
In the case of TTC38 (UniProt Q5R3I4), the log2 fold change was 0.042.
WRB (UniProt O00258): the log2 fold change is 0.062.
For VPS50 (UniProt Q96JG6), the log2 fold change was 0.037.
On to VDAC1 (UniProt P21796), for which the log2 fold change was -0.019.
For USP14 (UniProt P54578), the log2 fold change was -0.029.
Consider XPO5 (UniProt Q9HAV4), for which the log2 fold change is -0.022.
Regarding TMEM223 (UniProt A0PJW6), the log2 fold change is 0.05.
In the case of TMEM161B (UniProt Q8NDZ6), the log2 fold change is 0.003.
Consider TUBAL3 (UniProt A6NHL2), for which the log2 fold change was 0.059.
In the case of TMEM263 (UniProt Q8WUH6), the log2 fold change was -0.08.
The same measure, in the same setting: to VTA1 (UniProt Q9NP79) belongs -0.076; to XPNPEP3 (UniProt Q9NQH7), -0.02; to TNPO1 (UniProt Q92973), -0.021.
Turning to WDR11 (UniProt Q9BZH6), the log2 fold change is -0.016.
Still for that read-out and setting: the value for TMEM120A (UniProt Q9BXJ8) was 0.185.
As to USP48 isoform 8 (UniProt Q86UV5), the log2 fold change is -0.177.
With TNFRSF10A (UniProt O00220), the log2 fold change is -0.069.
Regarding TSG101 (UniProt Q99816), the log2 fold change is -0.103.
In the case of UHRF1BP1L (UniProt A0JNW5), the log2 fold change is -0.052.
Regarding TTC4 (UniProt O95801), the log2 fold change was -0.051.
As for UBA1 (UniProt P22314), the log2 fold change is -0.013.
TTI1 (UniProt O43156): the log2 fold change is 0.057.
For USP15 (UniProt Q9Y4E8), the log2 fold change is -0.016.
Take U2AF2 (UniProt P26368): the log2 fold change was 0.113.
Take XPO1 (UniProt O14980): the log2 fold change was 0.009.
Consider TNNC2 (UniProt P02585), for which the log2 fold change was -0.033.
For the target UBA6, the log2 fold change was -0.046.

The record behind these values is the supplement of paper PMC10849652.
